From PubChem BioAssay (NCI)
The panel holds about 79,000 compounds, 15% with a hit somewhere; the sample as a whole holds those more often. Active and inactive are the calls of the source. No stated cut-off is given here; in the data, active means growth inhibition above about 70%; inactive means the rest.

Key:
[1] = NCI Yeast Anticancer Drug Screen. Data for the rad52 strain (AID 147);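 further: 0% = growth of vehicle-treated control cultures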; conditions: S. cerevisiae rad52 mutant growth inhibition, active compounds read high
Outline: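 Read-out: growth inhibition versus vehicle-treated controls. Cells were a DNA repair-deficient yeast strain treated with compounds.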

[2] = NCI Yeast Anticancer Drug Screen. Data for the wt1 strain (AID 149);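 further: 0% = growth of vehicle-treated wt1 cultures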; conditions: S. cerevisiae wt1 strain (SPY 50644) growth inhibition, active compounds read high
Outline: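 Yeast wt1 strain exposed to compounds; growth inhibition measured relative to vehicle-treated controls.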

[3] = NCI Yeast Anticancer Drug Screen. Data for the rad50EPP+ strain (AID 151);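 further: 0% = growth of vehicle-treated control cultures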; conditions: S. cerevisiae rad50 mutant strain, active compounds read high
Outline: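 Growth inhibition read against vehicle controls in rad50EPP+ yeast, a strain altered in DNA damage repair, after compound exposure.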

[4] = NCI Yeast Anticancer Drug Screen. Data for the mgt1 strain (AID 153); conditions: S. cerevisiae mgt1 mutant growth inhibition, active compounds read high
Outline: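 mgt1 yeast grown with test compound; read-out is growth inhibition versus vehicle-treated cultures.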

[5] = NCI Yeast Anticancer Drug Screen. Data for the rad50 strain (AID 155);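 further: 0% = growth of vehicle-only cultures of the same strain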; conditions: S. cerevisiae rad50 strain growth inhibition, active compounds read high
Outline: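 Yeast carrying a defined DNA repair defect were exposed to test compounds, and growth was compared with vehicle-treated controls to give percent inhibition.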

[6] = NCI Yeast Anticancer Drug Screen. Data for the mec2-1 strain (AID 157); conditions: S. cerevisiae mec2-1 strain, active compounds read high
Outline: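 Yeast mec2-1 mutant treated with compound. Readout: growth inhibition vs vehicle controls.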

[7] = NCI Yeast Anticancer Drug Screen. Data for the rad14 strain (AID 159);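 further: 0% = growth of vehicle-treated control cultures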; conditions: S. cerevisiae rad14 strain growth inhibition, active compounds read high
Outline: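 Yeast cells carrying a defined DNA-repair defect were exposed to compounds, and growth inhibition was calculated relative to vehicle-treated control cultures.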

[8] = NCI Yeast Anticancer Drug Screen. Data for the sgs1 mgt1 strain (AID 161);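 further: 0% = growth of cultures given vehicle only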; conditions: S. cerevisiae sgs1 mgt1 strain, active compounds read high
Outline: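 Inhibition of yeast growth, normalised to vehicle-treated controls, is reported for a strain bearing genetic alterations in DNA damage repair.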

[9] = NCI Yeast Anticancer Drug Screen. Data for the CLN2oe strain (AID 163);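 further: 0% = growth of vehicle-only control cultures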; conditions: S. cerevisiae CLN2oe strain, active compounds read high
Outline: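 Read-out: yeast growth inhibition, expressed relative to vehicle-only controls. The strain bears an engineered cell-cycle alteration.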

[10] = NCI Yeast Anticancer Drug Screen. Data for the cln2 rad14 strain (AID 165);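 further: 0% = growth equal to vehicle treated cultures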; conditions: S. cerevisiae cln2 rad14 strain, active compounds read high
Outline: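 cln2 rad14 yeast strain; compound exposure; growth inhibition read vs vehicle controls.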

[11] = NCI Yeast Anticancer Drug Screen. Data for the bub3 strain (AID 167); conditions: S. cerevisiae bub3 mutant strain, active compounds read high
Outline: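 Compounds were applied to a genetically altered yeast strain carrying a cell-cycle control defect. Growth inhibition was scored against vehicle-treated controls.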

[12] = NCI Yeast Anticancer Drug Screen. Data for the wt2 strain (AID 169);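 further: 0% = growth of vehicle-treated yeast cultures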; conditions: S. cerevisiae wt2 strain growth inhibition, active compounds read high
Outline: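 Read-out: growth inhibition versus vehicle-treated control cultures after compound exposure of the yeast strain.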

[13] = NCI Yeast Anticancer Drug Screen. Data for the mlh1 strain (AID 171);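 further: 0% = growth of vehicle-treated control cultures of the same strain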; conditions: S. cerevisiae mlh1 strain growth inhibition, active compounds read high
Outline: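 Read-out: growth inhibition versus vehicle controls. Strain: engineered yeast with a defined DNA repair or cell cycle defect, compound-treated.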

[14] = NCI Yeast Anticancer Drug Screen. Data for the mlh1 rad18 strain (AID 175); conditions: S. cerevisiae mlh1 rad18 strain growth inhibition, active compounds read high
Outline: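 Yeast w/ defined DNA-repair lesions; compound exposure; growth vs vehicle controls → % inhibition.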

[15] = NCI Yeast Anticancer Drug Screen. Data for the rad18 strain (AID 177); conditions: S. cerevisiae rad18 mutant growth inhibition, active compounds read high
Outline: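 Readout: growth inhibition vs vehicle controls. Cells: genetically altered yeast strain, DNA repair defect.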

[16] = at 5.0 µM (retest, dose inferred, filed as 0.5)
[17] = at 50.0 µM (retest, dose inferred, filed as 5.0)

Measured: growth inhibition

Cc1nc2sc3c(c2c(=O)o1)CCCC3
active: [11]; at 50.0 µM 72.9%
inactive: [1]; at 1.2 µM 0% | [1]; at 3.7 µM 2% | [1]; at 11.0 µM 1% | [1]; at 33.0 µM 6% | [1]; at 100.0 µM 4% | [2]; at 1.2 µM -1% | [2]; at 3.7 µM 0% | [2]; at 11.0 µM 1% | [2]; at 33.0 µM -1% | [2]; at 100.0 µM 2% | [3]; at 1.2 µM -6% | [3]; at 3.7 µM -8% | [3]; at 11.0 µM -10% | [3]; at 33.0 µM -3% | [3]; at 100.0 µM -1% | [4]; at 1.2 µM -1% | [4]; at 3.7 µM -1% | [4]; at 11.0 µM 18% | [4]; at 33.0 µM -2% | [4]; at 100.0 µM 7% | [5]; at 1.2 µM 0% | [5]; at 3.7 µM 2% | [5]; [16] 18% | [5]; at 11.0 µM -11% | [5]; at 33.0 µM 7% | [5]; [17] 10% | [5]; at 50.0 µM 4.2% | [5]; at 100.0 µM 5% | [6]; at 1.2 µM 2% | [6]; at 3.7 µM 2% | [6]; [16] 5% | [6]; at 11.0 µM 2% | [6]; at 33.0 µM 6% | [6]; [17] -4% | [6]; at 50.0 µM 25.3% | [6]; at 100.0 µM 6% | [7]; at 1.2 µM 0% | [7]; at 3.7 µM -4% | [7]; at 11.0 µM 2% | [7]; at 33.0 µM 13% | [7]; at 100.0 µM 10% | [8]; [16] -6% | [8]; [17] 14% | [8]; at 50.0 µM 26.6% | [9]; at 1.2 µM -1% | [9]; at 3.7 µM 1% | [9]; at 11.0 µM 2% | [9]; at 33.0 µM 6% | [9]; at 100.0 µM 14% | [10]; [16] 23% | [10]; [17] 3% | [10]; at 50.0 µM 4.5% | [11]; at 1.2 µM 6% | [11]; at 3.7 µM 18% | [11]; [16] 30% | [11]; at 11.0 µM 31% | [11]; at 33.0 µM 39% | [11]; [17] 51% | [11]; at 100.0 µM 28% | [12]; at 1.2 µM -1% | [12]; at 3.7 µM 1% | [12]; at 11.0 µM 1% | [12]; at 33.0 µM 3% | [12]; at 100.0 µM 4% | [13]; at 1.2 µM 1% | [13]; at 3.7 µM -3% | [13]; at 11.0 µM 5% | [13]; at 33.0 µM 2% | [13]; at 100.0 µM 2% | [14]; [16] -2% | [14]; [17] -2% | [14]; at 50.0 µM 26% | [15]; at 1.2 µM -3% | [15]; at 3.7 µM -3% | [15]; at 11.0 µM -4% | [15]; at 33.0 µM -15% | [15]; at 100.0 µM 1%

C=CCNC1=C2C[C@@H](C)C[C@H](OC)[C@H](O)[C@@H](C)/C=C(\C)[C@H](OC(N)=O)[C@@H](OC)/C=C\C=C(/C)C(=O)NC(=CC1=O)C2=O
inactive: [1]; at 1.2 µM -16% | [1]; at 3.7 µM -21% | [1]; at 11.0 µM 46% | [2]; at 1.2 µM -26% | [2]; at 3.7 µM -53% | [2]; at 11.0 µM 41% | [3]; at 1.2 µM -33% | [3]; at 3.7 µM -43% | [3]; at 11.0 µM -46% | [3]; at 33.0 µM -30% | [3]; at 100.0 µM -1% | [4]; at 1.2 µM -72% | [4]; at 3.7 µM -44% | [4]; at 11.0 µM 57% | [5]; at 1.2 µM -33% | [5]; at 3.7 µM -12% | [5]; [16] -32% | [5]; at 11.0 µM 64% | [6]; at 1.2 µM -73% | [6]; at 3.7 µM -59% | [6]; [16] 5% | [7]; at 1.2 µM -73% | [7]; at 3.7 µM -42% | [7]; at 11.0 µM 55% | [8]; [16] -7% | [9]; at 1.2 µM -60% | [9]; at 3.7 µM -43% | [9]; at 100.0 µM 27% | [10]; [16] -4% | [11]; at 1.2 µM -49% | [11]; at 3.7 µM -12% | [11]; [16] 35% | [12]; at 1.2 µM -51% | [12]; at 3.7 µM -65% | [12]; at 11.0 µM 33% | [13]; at 1.2 µM -36% | [13]; at 3.7 µM -56% | [13]; at 11.0 µM 50% | [14]; [16] -7% | [15]; at 1.2 µM -22% | [15]; at 3.7 µM -23% | [15]; at 11.0 µM 68%
active: [1]; at 33.0 µM 97% | [1]; at 100.0 µM 97% | [2]; at 33.0 µM 95% | [2]; at 100.0 µM 96% | [4]; at 33.0 µM 95% | [4]; at 100.0 µM 95% | [5]; at 33.0 µM 95% | [5]; [17] 96% | [5]; at 50.0 µM 90.8% | [5]; at 100.0 µM 95% | [6]; at 11.0 µM 77% | [6]; at 33.0 µM 96% | [6]; [17] 98% | [6]; at 50.0 µM 92.5% | [6]; at 100.0 µM 95% | [7]; at 33.0 µM 95% | [7]; at 100.0 µM 94% | [8]; [17] 96% | [8]; at 50.0 µM 92% | [9]; at 11.0 µM 80% | [9]; at 33.0 µM 96% | [10]; [17] 97% | [10]; at 50.0 µM 90.3% | [11]; at 11.0 µM 74% | [11]; at 33.0 µM 95% | [11]; [17] 98% | [11]; at 50.0 µM 90.4% | [11]; at 100.0 µM 94% | [12]; at 33.0 µM 93% | [12]; at 100.0 µM 96% | [13]; at 33.0 µM 94% | [13]; at 100.0 µM 95% | [14]; [17] 97% | [14]; at 50.0 µM 89.1% | [15]; at 33.0 µM 95% | [15]; at 100.0 µM 95%
